Hits are enriched below; roughly 2.5% of the tested compounds scored in any of these assays.
H9c2 protect: myocardial damage modulation in H9c2 cells; 360,000 tested, 0.63% active; protection from H2O2 cell death, % at 20 µM; H9c2 cardiomyocytes, H2O2 injury protection, ATPLite, 2 h;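 active = compounds giving at least 50% protection of heart cells from peroxide-induced death in the single-dose screen, raw or plate-pattern-corrected value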;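 also: 0% = DMSO wells with peroxide and 100% = DMSO wells without peroxide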
SKN-1 inh: inhibitors of C. elegans SKN-1; C. elegans VP596 Pgst-4::GFP/RFP ratio, acrylamide-induced, 24 h; inhibition, % at 21.8 µM; 360,000 tested, 0.49% active; AID 624304;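 active = interference check ratio from 0.5 to 1.5 plus GFP to RFP signal ratio inhibition reaching or exceeding a fixed threshold, cut at about 30% in these data, passing the limit was not always enough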
TAG inh: inhibitors of triacylglycerol accumulation | 230,000 tested, 0.66% active | inhibition, % at 12.5 µM | H9c2 cells, Nile Red lipid (TAG) fluorescence; cells loaded with 200 µM oleic acid;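 active = pattern-corrected inhibition of lipid staining of at least 50% with the nuclear-stain viability signal not falling by more than 50%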;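 also: 0% = DMSO wells and 100% = triacsin C control wells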
CRFR2-BP antag: antagonists of CRF-binding protein/CRF-R2 receptor complex; HEK293 CRF-R2/CRF-BP, CRF-induced calcium fluorescence; inhibition, % at 11.8 µM; 350,000 tested, 0.59% active;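 active = inhibition of the ligand-induced calcium signal above about 50% at the single tested concentration, limit read from the data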
hiPSC survival: hiPSC single-cell survival enhancement. 360,000 tested, 0.044% active. AID 602274. survival enhancement, % at 20 µM. ATPlite luminescence; 100% = ROCK inhibitor wells, 0% = DMSO; in the data active = survival enhancement above about 18%;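 also: cells exposed to compounds for 16 hours before the ATP read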
CRFBP-R2 agonist: agonists of human CRF-binding protein/CRF-R2 receptor complex. HEK293 CRF-R2/CRF-BP, calcium dye fluorescence (FLIPR); percent of saturating CRF peptide response. activation, % at 13.2 µM. 350,000 tested, 0.46% active. AID 588473;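 active = activation of at least 50%, plus an integration ratio under a set limit after plate pattern correction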;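 also: plate controls were neutral control wells without compound for no effect and CRF at EC100 for full effect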
* hit, by the source's call; nt = no result shown.

SMILES	H9c2 protect	SKN-1 inh	TAG inh	CRFR2-BP antag	hiPSC survival	CRFBP-R2 agonist
CS(=O)(=O)Nc1ccccc1C(=O)NCc1ccccc1Cl	0.0	7.9	-17.8	60.7*	-2.5	2.2
CC1CCN(C(=O)C2CCN(S(=O)(=O)c3cccs3)CC2)CC1	-4.4	-1.9	nt	105.6*	0.3	0.2
Oc1[nH]c2ccccc2c1N=Nc1ccccc1	-11.1	-2.1	-10.9	1.9	1.7	9.7
COc1ccc(C2CC(c3ccc(Br)cc3)=NN2C(=O)CCC(=O)O)cc1OC (stereo not drawn)	7.9	-10.0	nt	56.3*	0.1	-0.4
CC(=O)NC12CC3CC(C1)CC(C(=O)Nc1ccc(C)c(S(=O)(=O)N4CCCCCC4)c1)(C3)C2	-8.3	-15.0	1.7	-11.6	-1.2	0.0
O=[N+]([O-])c1cccc(/C=N/NC2=NCCCCC2)c1	2.0	8.8	nt	51.8*	-0.4	-1.7
COc1ccc(C(CNC(=O)c2oc3ccc(OC)cc3c2C)N2CCCC2)cc1 (stereo not drawn)	0.0	6.8	10.2	-3.8	-0.6	2.9
CCCC(C(=O)Nc1ccc(C)c(S(=O)(=O)N2CCOCC2)c1)c1ccccc1 (stereo not drawn)	0.2	-2.5	7.3	0.1	0.1	1.9
CC(=O)NC(c1ccccc1)c1nc(-c2cccc(CO)c2)cs1 (stereo not drawn)	6.0	9.8	24.2	nt	-1.7	nt
CC1(C(=O)NCc2ccc(F)c(F)c2)Cc2c(-c3cccc(C(N)=O)c3)ccnc2O1 (stereo not drawn)	10.0	-5.4	18.2	nt	1.5	nt
O=C(NC1CCCCC1)N(Cc1nc2ccccc2c(=O)[nH]1)C1CCCCC1	-5.8	8.5	4.3	-13.6	27.9*	-0.9
Fc1ccc(CNc2nc(-c3ccccc3)nc3ccccc23)cc1	-11.7	46.1*	-4.2	-66.2	-2.6	8.4
CCCN1C(=O)c2cc(C(=O)Nc3ccccc3OC)ccc2C1Nc1ccccc1OC (stereo not drawn)	13.0	-2.3	-3.9	-8.6	0.5	7.8
COc1cc(NC(=O)CSc2nc3c(C)ccc(C)c3cc2C)c(C(=O)O)cc1OC	10.1	-1.5	-0.8	98.7*	2.2	0.4
CN(C)CC/C=C1/c2ccc(F)cc2Sc2ccc(Cl)cc21	1.4	-6.9	43.8	-19.5	-0.5	0.3
O=C(c1cccc([N+](=O)[O-])c1)N1CCN(c2cccc(Cl)c2)CC1	3.8	-0.1	5.7	18.0	5.8	-2.1
O=C(CSc1nc2ccccc2s1)N/N=C/c1ccco1	8.6	-5.2	nt	-1.2	-1.6	-3.1
CCOC(=O)c1cnc(Nc2nc3ccccc3o2)nc1C	-21.5	5.8	nt	-6.5	-6.2	0.1
O=S1(=O)C=C[C@@H](CO)N1Cc1ccc(Br)cc1	-1.6	9.8	nt	nt	-1.6	nt
CC(C)CN1C(=O)NC2(CCCc3ccccc32)C1=O (stereo not drawn)	2.0	-16.2	13.8	-5.4	-0.1	-0.9
CC(N=Cc1cc([N+](=O)[O-])ccc1O)c1ccccc1 (stereo not drawn)	16.6	8.9	nt	-20.3	4.0	0.5
CN(C)S(=O)(=O)c1ccc2c(c1)nc(CCC(=O)O)n2C	6.0	6.8	-5.3	43.5	0.1	1.6
CNc1nc(Cl)nc(Nc2ccccc2)n1	1.5	1.5	1.0	103.1*	1.8	0.0
O=C(/C=C/c1cn(CC(O)CN2CCCCC2)c2ccccc12)c1cccs1 (stereo not drawn)	-7.1	4.3	nt	-80.2	-4.4	63.2*
CC1(C)CC(=O)C=C(c2n[nH]nc2C2CCCCC2)C1	-2.2	16.6	4.0	-6.5	-3.7	-0.4
SMILES	H9c2 protect	SKN-1 inh	TAG inh	CRFR2-BP antag	hiPSC survival	CRFBP-R2 agonist
COc1ccc(C(NC(=O)c2ccc(=O)[nH]c2)C(=O)Nc2ccc(C(C)C)cc2)cc1 (stereo not drawn)	-3.7	1.5	-13.2	-26.4	-3.1	57.8*
O=C(Nc1cccc(-c2nnc(-c3ccccc3)o2)c1)c1ccco1	25.1	18.5	11.1	-42.5	-0.7	-0.6
CCC(=O)Nc1ccc(C(=O)Cn2ncc(Cl)c(Cl)c2=O)cc1	-19.0	2.3	61.3*	4.1	-0.8	0.5
NC(=O)c1cccc(-c2ccnc3c2CC(C(=O)NCc2ccc(F)c(F)c2)O3)c1 (stereo not drawn)	40.7	7.8	5.1	nt	-3.4	nt
COc1cccc(NC(=O)N(C)C[C@H]2OCc3cn(nn3)CCCC(=O)N([C@@H](C)CO)C[C@@H]2C)c1	5.2	6.7	-4.7	-6.2	2.5	2.2
C=CCn1c(-c2ccccc2)ccc(C#N)c1=O	-8.4	64.9*	-2.4	2.0	-1.7	0.5
CC(NS(=O)(=O)c1cc2c3c(c1)CCN3C(=O)CC2)c1ccccc1 (stereo not drawn)	4.0	17.4	36.5	7.4	-3.1	0.0
Cc1nnc(SCC(=O)N(C)Cc2ccccc2)[nH]c1=O	3.1	5.2	8.5	88.0*	3.5	-0.2
O=C(COC(=O)c1ccncc1)Nc1cc(Cl)ccc1Cl	9.2	13.9	nt	51.7*	1.8	-4.0
NS(=O)(=O)c1ccc(N2CCN(C(=O)C3COc4ccccc4O3)CC2)nc1 (stereo not drawn)	4.6	-1.2	-12.4	-6.6	-0.5	-1.2
COc1cc(/C=C/C(=O)OCC(=O)Nc2c(C)n(C)n(-c3ccccc3)c2=O)cc(OC)c1OC	-3.7	-15.6	-13.5	-8.8	-0.3	0.9
Cc1cc(C)c2nc(SCC(=O)N3CC(=O)Nc4ccccc43)c(C#N)cc2c1	-0.8	12.1	53.6*	2.0	-1.2	8.6
Cc1cc(SCC(=O)c2ccc(O)c(O)c2)n2nc(C)c(-c3ccccc3)c2n1	71.4*	13.9	26.4	-8.4	0.1	-0.5
C/C(=N/NC(=O)c1ccncc1)c1cc2ccc(O)cc2oc1=O	6.2	-151.0	nt	-38.0	0.6	190.8*
O=C(COC(=O)c1ccc([N+](=O)[O-])s1)Nc1cccc(S(=O)(=O)NC2=NCCCCC2)c1	28.4	12.3	-24.1	68.3*	-0.3	-1.0
Fc1ccc(-n2cc(-c3ccccc3)c3c(N4CCOCC4)ncnc32)cc1	58.0*	-2.2	0.7	-15.2	1.1	2.6
O=c1[nH]c2ccccc2c(O)c1-[n+]1ccccc1	1.9	-6.5	-4.1	1.5	-0.1	-0.9
Cc1c(C#N)c(N)nc2c3c(sc12)NC(=O)CC3c1ccccc1 (stereo not drawn)	50.3*	4.4	nt	-4.8	-0.2	-1.1
COCCNC(=O)C1(C)CCCN(C(=O)c2cc(F)cc(F)c2)C1 (stereo not drawn)	4.1	-10.9	9.7	nt	0.2	nt
Cn1c(NCc2ccco2)nc2c1c(=O)n(Cc1ccc(Br)cc1)c(=O)n2C	31.7	0.3	nt	-16.9	0.3	-0.5
